Screening data (PubChem)
HT1080-NT tox – qHTS for induction of synthetic lethality in tumor cells producing 2HG: qHTS for the HT-1080-NT fibrosarcoma cell line. 1.6% of 360,000 active. HT-1080-NT fibrosarcoma viability, CellTiter-Glo ATP luminescence, 48 h. AID 686970, 2013. Potency, µM (highest dose often 46.1 µM), inactives show at the top dose activity, negative = less viability, usual class: cytotoxic;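 also: NT is the 2HG producing partner of a matched IDH1 knockdown line; 0% = DMSO-treated cells and -100% = media-only wells without cells; nearly all actives have a fitted effect of over 55% in size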
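Fibrosarcoma NT cells, 750 per well in 5% FBS RPMI, were exposed to compound for 48 hours. Viability: CellTiter-Glo luminescence.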
HT1080 IDH1KD tx – qHTS for induction of synthetic lethality in tumor cells producing 2HG: qHTS for the HT-1080-IDH1KD cell line | AID 686971, 2013 | HT-1080 IDH1 knockdown viability, ATP luminescence, 48 h | Potency, µM (top dose mostly 46.1 µM), inactives show top-dose activity, negative = toxicity, usual class: cytotoxic | 2% of 360,000 active;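 also: 0% = DMSO wells and -100% = cell-free medium wells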
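Assay cells: HT-1080 with IDH1 knockdown, 750 per well, RPMI/5% FBS. Exposure: 48 h at 37 °C following 2 h pre-incubation. Read: CellTiter-Glo luminescence; fitted concentration-response, curve class assigned.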
ATXN viability – Viability Counterscreen for Primary qHTS for Inhibitors of ATXN expression | S2 cells (HEK-293 line with an ATXN2-luciferase reporter) viability, CellTiter-Fluor protease fluorescence, 24 h | Potency, µM (doses to about 56.7 µM), hits mostly cytotoxic | 0.49% of 400,000 active; also: nearly all actives have a fitted effect of over 40% in size
ATXN2 expr inh – Primary qHTS for Inhibitors of ATXN expression | HEK-293 ATXN2-luciferase reporter, luminescence, 24 h | Potency, µM (titrated, usually from 57 µM), without a hit: top-dose activity change, negative = inhibition, actives largely listed as inhibitors | 0.72% of 360,000 active; also: % is scaled to controls: 0 for no effect and ±100 for the full control effect; nearly all actives have a fitted effect of over 55% in size
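qHTS (up to 57 uM final) was run with 24 h compound exposure of reporter cells at 37 °C. Each well was multiplexed: SteadyGlo luminescence measured ATXN2-luciferase expression after a fluorogenic Gly-Phe-AFC viability readout (25 uM final).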
KB-3-1 tox – qHTS assay for MDR1-selective chemotherapeutics: Primary screen using the parental adenocarcinoma cell KB-3-1. KB-3-1 viability, CellTiter-Glo ATP luminescence, 72 h. 1.4% of 400,000 active. Potency, µM (series often up to 46.1 µM), actives largely listed as cytotoxic. AID 1347075, 2019; also: % is scaled to controls: 0 for no effect and ±100 for the full control effect; nearly all actives have a fitted effect of over 60% in size
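Cytotoxicity measured as CellTiter-Glo luminescence after 72 h at 37 C. Compound titrations were pinned onto drug-naive KB-3-1 parental adenocarcinoma cells grown in DMEM with 10% FBS, and normalized data fitted to concentration-response curves.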
KB-V1 MDR tox – qHTS assay for MDR1-selective chemotherapeutics: Primary screen using the drug-selected MDR subline cells KB-V1 | Potency, µM (top dose mostly 46.1 µM), usual class: cytotoxic | 3.4% of 400,000 active | KB-V1 MDR cells viability, CellTiter-Glo, 72 h; also: % is scaled to controls: 0 for no effect and ±100 for the full control effect; nearly all actives have a fitted effect of over 60% in size
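In this primary screen, KB-V1 cells overexpressing P-gp are incubated with library compounds (lowest to highest concentration) for 72 h at 37 degrees C before a luminescent ATP viability read.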
Active calls of the source: *; i = inactive; ? = inconclusive; . = not tested or not shown; ! = not active in a repeat. Hits are enriched below; roughly 6.2% of the tested compounds scored in any of these assays. Calls follow the shape of the dose curve; as a rule, active = well fitted curve in the direction sought with a large enough effect; inconclusive = small, poorly fitted or top-dose-only effect, or another doubt; inactive = no such curve, though single readings can be large; an effect the other way counts as inactive or inconclusive. Potency is read from the fitted curve at half-maximal effect.

SMILES	HT1080-NT tox	HT1080 IDH1KD tx	ATXN viability	ATXN2 expr inh	KB-3-1 tox	KB-V1 MDR tox
COc1cccc(CN(C)C(=O)CNC(=O)c2ccc(-c3ccccc3)cc2)c1OC	?	4.6µM*	i	?	i	?
Clc1cccc(Cc2c(-c3ccco3)nc3ccc(Br)cn23)c1	?	16µM*	.	?	i	i
O=C(O)C1CCCCC1C(=O)Nc1ccc(S(=O)(=O)N2CCCCCC2)cc1 (stereo unspecified)	-3%	-16%	i	-12%	i	i
CCN1CCN(CCCNC(=O)c2ccc(/C=C3/Sc4ccccc4N(Cc4ccccc4F)C3=O)cc2)CC1	18µM*	15µM*	i	?	?	i
CN(CC(=O)Nc1ccc(F)cc1)c1ccc(S(=O)(=O)N2CCCCC2)cc1[N+](=O)[O-]	-22%	-22%	?	-20%	i	13µM*
COc1ccc(-c2cc3c(=O)n(CC(=O)NCCCN4CCC(Cc5ccccc5)CC4)ncn3n2)cc1	?	?	i	?	21µM*	i
CC(CCc1ccccc1)NC(=O)COc1ccc(S(=O)(=O)N2CCOCC2)cc1[N+](=O)[O-] (stereo unspecified)	-12%	-13%	i	-14%	i	21µM*
COCCN(C)C(=O)c1cnn(-c2nccc(-c3cc(OC)ccc3OC)n2)c1C	.	.	i	.	.	.
COc1ccc2c(c1)[nH]c1c(=O)n(Cc3ccccn3)cnc12	-13%	-14%	i	7%	i	i
CC1CCN(C(=O)c2ccc3c(c2NCCO)C(=O)c2ccccc2C3=O)CC1	?	?	?	-16%	i	?
CC(C)N1CC(O)=C(c2nc3ccccc3c(=O)[nH]2)C1=N	17%	-1%	i	-12%	?	i
C[C@@H](CSc1ccc(Br)cc1)CN1CC[C@H](NC(=O)OCc2ccccc2)CCC1=O	-19%	-28%	?	-39%	?	15µM*!
COc1cc(NC(=O)CCC2CCCC2)cc(-n2cnnn2)c1	-5%	15%	i	0%	i	21µM*
Cc1ccccc1OCc1ccc(-c2nc(C#N)c(NCc3cccnc3)o2)o1	.	.	?	32µM*	?	?
CC1=C(C(=O)N2CCCCCC2)CC(CC(=O)NCCCCc2ccccc2)C(=O)N1CCC1=CCCCC1 (stereo unspecified)	?	?	.	?	?	16µM*
CN1CCN(CCCCC(=O)c2ccccc2)CC1	2%	7%	i	6%	i	i
CCCCNC(=O)C[C@@H]1C[C@@]2(C(=O)OCC)CCCC=C2N(Cc2ccc(Cl)cc2Cl)C1=O	?	-29%	?	?	?	9.2µM*
CN(C)c1nc(NCc2ccccc2)nc(SCC(=O)Nc2ccc(Cl)c(Cl)c2)n1	?	?	?	?	i	7.3µM*
CC1CCN(S(=O)(=O)c2cn(CC(=O)N3CC(C)CC(C)C3)c(=O)c3ccccc23)CC1 (stereo unspecified)	1%	-10%	i	-13%	i	1.3µM*
COc1cccc(CNc2nc3cc(-c4cccc(Cl)c4)sc3c(=O)n2C)c1OC	-4%	-7%	i	0%	15µM*	8.2µM*
C/C=C/C=C/C(=O)OC(C)C(=O)Nc1cc([N+](=O)[O-])ccc1OC (stereo unspecified)	-14%	-12%	?	-4%	i	i
Fc1ccc2c(c1)-c1nc(-c3ccccc3)cc(-c3ccccc3)c1CO2	.	.	i	-6%	i	?
C[C@@H]1CCN(C(=O)[C@H](CCCN=C(N)N)NS(=O)(=O)c2cccc3c2NC[C@H](C)C3)[C@@H](C(=O)O)C1	.	.	i	8%	.	.
O=C(CN(c1cccc(Br)c1)S(=O)(=O)c1ccccc1)N/N=C/c1cc([N+](=O)[O-])ccc1O	7.3µM*	15µM*	i	?	?	i
COc1ccc(C(=O)c2cc([N+](=O)[O-])ccc2N2CCN(C)CC2)cc1	2.6µM*	5.2µM*	i	-23%	2.9µM*	6.5µM*
SMILES	HT1080-NT tox	HT1080 IDH1KD tx	ATXN viability	ATXN2 expr inh	KB-3-1 tox	KB-V1 MDR tox
COc1cc(-c2cc(NC=O)c3ncc(-c4ccc(F)cc4)n3c2)cc(OC)c1OC	?	?	?	-31%	i	?
CCOC(=O)C(O)c1ccccc1 (stereo unspecified)	.	.	i	7%	.	.
CC(C)(Oc1ccc(Br)cc1)C(=O)N1CCc2ccccc21	11%	-19%	i	-8%	i	21µM*
CC1CCCN(CC(=O)Nc2ccc(S(=O)(=O)N3CCCCCC3)cc2)C1 (stereo unspecified)	22µM*	?	i	-7%	i	?
O=C(N/N=C/c1ccccc1)c1[nH]c2ccc(Br)cc2c1-c1ccccc1	0.46µM*	0.73µM*	?	-35%	0.73µM*	0.82µM*
COc1ccc(Cn2cccc(NC(=O)Nc3ccc(F)cc3)c2=O)cc1	-12%	-15%	i	-31%	i	i
CC(=O)c1nn(-c2ccccc2)cc1C(=O)c1cccc(Br)c1	-6%	-1%	?	.	i	i
COc1ccc(Nc2nc3ccccc3c(=O)s2)c(OC)c1	-1%	4%	?	5%	i	i
CCCCOc1ccccc1NC(=O)C=C(C)C	0%	11%	i	-1%	i	i
CCNC(=S)Nc1cccc(S(=O)(=O)Nc2ccccc2OC)c1	-12%	-7%	i	-18%	i	i
COc1ccccc1-c1ncn(Cc2cccc(-c3ccccc3)c2)c1-c1ccco1	?	?	.	.	?	15µM*
COc1ccc(N2CCN(C(=O)c3cccc(NC(=O)c4nsc5ccccc45)c3)CC2)cc1	.	.	?	6%	i	i
Cc1ccc2[nH]c(=O)c(CN(Cc3nnnn3C3CCCC3)C3CCCCC3)cc2c1	1%	-6%	i	-3%	i	i
COc1cccc(NC(=O)c2cccc(C(=O)Nc3cccc(OC)c3)n2)c1	-2%	1%	i	2%	i	i
Cc1cccc(NC(=S)N=Nc2c(O)n(C)c3ccc(S(=O)(=O)N4CCOCC4)cc23)c1	-7%	-26%	?	-27%	?	0.73µM*
Cc1cccc(NC(=O)C(NS(=O)(=O)c2cccc3nsnc23)c2ccccc2)c1C (stereo unspecified)	.	.	i	12%	i	i
COc1ccc(OC)c(NC2=NC3(CCCC3)N=C(N)N2)c1	-18%	-28%	i	4%	?	i
